Laboratory results: PubChem BioAssay (EPA / NIEHS)
Values joined by “and” are separate entries in the source; they are usually repeats but may differ in a detail not shown here. Equal values may be shown once. The source holds several records for some structures; these can differ, active in one and inactive in another. Active and inactive are the calls of the source. The calls were made as follows: active = hit-call score of the fitted dose curve at least 0.9, where 1 is the maximum; inactive = score below 0.9.

Legend:
[1] = read-out: Vascular cell adhesion molecule 1 (VCAM1), VCAM1 (gene 7412); experiment: BSK_CASM3C_VCAM1: BioMAP Diversity Plus: CASM3C Assay for Vascular cell adhesion molecule 1 (VCAM1) Biomarker Activity (AID 2283055); settings: primary human coronary artery smooth muscle cells; actives raise or lower the signal;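 also: VCAM-1 protein level quantified by ELISA on the cells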
[2] = read-out: Collagen III, COL3A1 (gene 1281); experiment: BSK_hDFCGF_CollagenIII: BioMAP Diversity Plus: hDFCGF Assay for Collagen III Biomarker Activity (AID 2283056); settings: primary human foreskin fibroblasts; actives raise or lower the signal
In short: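 Human foreskin fibroblast primary cultures sampled 24 h after dosing; Collagen III quantified by ELISA. Signal fitted bidirectionally against DMSO baseline.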

[3] = read-out: Epidermal growth factor receptor (EGFR), EGFR (gene 1956); experiment: BSK_hDFCGF_EGFR: BioMAP Diversity Plus: hDFCGF Assay for Epidermal growth factor receptor (EGFR) Biomarker Activity (AID 2283057); settings: primary human foreskin fibroblasts; actives raise or lower the signal
In short: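 Primary human foreskin fibroblasts were exposed to compound for 24 h, after which cell-surface EGFR was quantified by ELISA. Activity was fitted bidirectionally against the DMSO negative control as baseline.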

[4] = read-out: Interleukin-8 (IL8), CXCL8 (gene 3576); experiment: BSK_hDFCGF_IL8: BioMAP Diversity Plus: hDFCGF Assay for Interleukin-8 (IL8) Biomarker Activity (AID 2283058); settings: primary human foreskin fibroblasts; actives raise or lower the signal
In short: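 Primary human foreskin fibroblasts (hDFCGF system) dosed with chemical; IL-8 measured by ELISA 24 hours later. Bidirectional curve fitting relative to DMSO baseline; cytotoxicity tracked in parallel cultures by SRB total protein staining.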

[5] = BSK_hDFCGF_Proliferation: Cell Proliferation Assessment in the BioMAP Diversity Plus: hDFCGF Assay (AID 2283059); settings: primary human foreskin fibroblasts;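 also: curves fitted for both rise and fall of signal versus DMSO baseline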
In short: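 Steps: dose primary human dermal fibroblasts (foreskin); […] fix in 10% TCA; stain with 0.1% SRB; read 560 nm; fit gain or loss of signal against DMSO.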

[6] = read-out: Macrophage colony-stimulating factor (MCSF), CSF1 (gene 1435); experiment: BSK_hDFCGF_MCSF: BioMAP Diversity Plus: hDFCGF Assay for Macrophage colony-stimulating factor (MCSF) Biomarker Activity (AID 2283060); settings: primary human foreskin fibroblasts; actives raise or lower the signal
In short: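 Human foreskin fibroblast primary cultures; M-CSF measured by ELISA 24 hours after chemical dosing. Bidirectional fitting relative to DMSO, with overt cytotoxicity tracked by parallel SRB total-protein staining (0.1% SRB, 10% TCA fixation, 560 nm).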

[7] = BSK_hDFCGF_SRB: Viability Assessment in the BioMAP Diversity Plus: hDFCGF Assay (AID 2283061); settings: primary human foreskin fibroblasts;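 also: cells exposed to compound for 24 h before the read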
In short: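 Human foreskin fibroblasts in 96-well plates were treated 24 h. Total protein was measured by 0.1% SRB staining after 10% TCA fixation, read at 560 nm. Data were fitted bidirectionally against DMSO.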

[8] = read-out: TIMP metallopeptidase inhibitor 1 (TIMP1), TIMP1 (gene 7076); experiment: BSK_hDFCGF_TIMP1: BioMAP Diversity Plus: hDFCGF Assay for TIMP metallopeptidase inhibitor 1 (TIMP1) Biomarker Activity (AID 2283062); settings: primary human foreskin fibroblasts; actives raise or lower the signal
In short: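 Human foreskin fibroblast primary cultures dosed for 24 h; secreted/surface TIMP-1 quantified by ELISA. Bidirectional curve fitting against DMSO baseline; cytotoxicity tracked in parallel cultures by SRB total-protein staining.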

[9] = read-out: Monokine induced gamma interferon (MIG), CXCL9 (gene 4283); experiment: BSK_hDFCGF_MIG: BioMAP Diversity Plus: hDFCGF Assay for Monokine induced gamma interferon (MIG) Biomarker Activity (AID 2283063); settings: primary human foreskin fibroblasts; actives raise or lower the signal
In short: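 MIG/CXCL9 measured by ELISA 24 h after dosing primary human skin fibroblasts. Activity fitted in both directions against DMSO controls. Cytotoxicity was checked in parallel cultures by SRB staining read at 560 nm.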

[10] = read-out: Matrix Metallopeptidase 1 (MMP1), MMP1 (gene 4312); experiment: BSK_hDFCGF_MMP1: BioMAP Diversity Plus: hDFCGF Assay for Matrix Metallopeptidase 1 (MMP1) Biomarker Activity (AID 2283064); settings: primary human foreskin fibroblasts; actives raise or lower the signal
In short: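 hDFCGF primary fibroblasts (human foreskin); chemical added; 24 h; MMP1 by ELISA; bidirectional fit vs DMSO.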

Measured: AC50

O=S(=O)(c1ccc(Cl)cc1)c1ccc(Cl)cc1
inactive: all assays above

CC(C)(OO)c1ccccc1
inactive: [1]
active: [2] 20 µM | [3] 35.8 µM | [4] 38.1 µM | [5] 6.71 µM | [6] 28.9 µM | [7] 34.8 µM | [8] 34.7 µM | [9] 34.4 µM | [10] 37.1 µM

C(=NC1CCCCC1)=NC1CCCCC1
inactive: [3]
active: [1] 20 µM | [2] 33.2 µM | [4] 32.4 µM | [5] 20 µM | [6] 20 µM | [7] 13.8 µM | [8] 14.9 µM | [9] 26.8 µM | [10] 32.7 µM

OCc1ccco1
active: [5] 29.6 µM
inactive: all other assays above

CCSC(C)CC1CC(=O)C(C(CC)=NOC/C=C/Cl)=C(O)C1 (stereo unspecified)
not listed: [7]
inactive: all other assays above

C[C@]12CCC(=O)C[C@@H]1CC[C@@H]1[C@@H]2CC[C@]2(C)[C@@H](O)CC[C@@H]12
inactive: all assays above

O=C(O)C(F)(F)C(F)(F)C(F)(F)C(F)(F)C(F)(F)C(F)(F)F
inactive: all assays above

CCOP(=S)(OCC)Oc1nc(Cl)c(Cl)cc1Cl
active: [2] 9.2 µM | [5] 14.9 µM | [6] 11.9 µM | [10] 4.93 µM
not listed: [7]
inactive: all other assays above

CCOP(=S)(OCC)Oc1ccc(S(C)=O)cc1 (stereo unspecified)
inactive: all assays above

COP(=S)(OC)Oc1c(Cl)cc(C)cc1Cl
active: [2] 13.2 µM
inactive: all other assays above

CC(=O)OC(c1ccccc1)C(Cl)(Cl)Cl (stereo unspecified)
active: [5] 31 µM and 25.6 µM | [9] 36.7 µM
inactive: [1] | [2] | [3] | [4] | [6] | [8] | [9] | [10]

CCN1CCC2(CC1)COc1cc3c(cc12)N(C(=O)c1ccc(-c2ccc(-c4nnc(C)o4)cc2C)cc1)CC3
inactive: [3]
active: [1] 27.6 µM | [2] 9.42 µM | [4] 12.5 µM | [5] 5.13 µM | [6] 7.12 µM | [7] 6.07 µM | [8] 9.3 µM | [9] 11.2 µM | [10] 9.25 µM

CCC(=O)C(CC(C)N(C)C)(c1ccccc1)c1ccccc1 (stereo unspecified)
inactive: all assays above

COC(=O)Cc1ccccc1
inactive: all assays above

O=C(O)C(F)(F)C(F)(F)C(F)(F)C(F)(F)C(F)(F)C(F)(F)C(F)(F)C(F)(F)C(F)(F)C(F)(F)F
inactive: [1] | [3]
active: [2] 17.1 µM and 5.73 µM and 3.66 µM | [3] 835 nM and 906 nM | [4] 13.1 µM and 6.18 µM and 6.3 µM | [5] 4.01 µM and 2.28 µM and 2.17 µM | [6] 10.8 µM and 5.03 µM and 4.97 µM | [7] 9.04 µM and 5.23 µM and 5.22 µM | [8] 9.33 µM and 5.14 µM and 5.31 µM | [9] 11.5 µM and 4.94 µM and 5.08 µM | [10] 6.98 µM and 5.59 µM and 6.54 µM

O=C(O)CCC(F)(C(F)(F)F)C(F)(F)F
active: [1] 0.25 µM | [6] 5.95 µM
inactive: [1] | [2] | [3] | [4] | [5] | [6] | [7] | [8] | [9] | [10]
